Shown are actives, neighbours in structure and some others; about 1.2% of the full set was active somewhere.
F-actin modifier – cytoskeleton assembly modification. HUVEC TNFa F-actin phalloidin imaging, high content. inhibition, % at 2 µM. 91,000 tested, 0.18% active. AID 836;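 active means inhibition above the batch mean plus 3 SD and confirmed as a hit by visual image inspection, cut at about 30% in these data, passing the limit was not always enough; inconclusive means above the inhibition threshold but rejected on visual inspection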
VCAM1 TNFa inh – reduces TNF alpha induced VCAM1 expression in HUVEC; inhibition, % at 2 µM; 95,000 tested, 0.48% active; HUVEC TNFa-induced VCAM-1 immunofluorescence, high-content imaging; AID 802;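 active means inhibition above the batch mean plus 3 SD, with images confirmed as a hit by eye, cut at about 37% in these data; inconclusive means inhibition above that limit but hit not confirmed in images; inactive means inhibition not above that limit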;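 further: 0% = TNF-stimulated DMSO wells and 100% = unstimulated control wells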
E-sel TNF inh – TNF alpha driven E-selectin expression inhibition; inhibition, % at 2 µM; AID 1246; 120,000 tested, 0.71% active; HUVEC TNFa-induced E-selectin immunofluorescence, high content;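 active means inhibition above the batch mean plus 3 SD, and confirmed as a hit on visual image review, cut at about 43% in these data; inconclusive means passes the inhibition cutoff but fails visual image review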;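 further: 0% = TNF-stimulated DMSO wells and 100% = unstimulated control wells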
TNFa cytotox – HUVEC cytotoxicity counter-screen, TNF alpha stimulated; cell count reduction, % at 2 µM; HUVEC TNFalpha-stimulated, Hoechst cell count, imaging; 93,000 tested, 0.17% active; AID 848;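 active means cell count reduction exceeding the screen mean by over 5 SD, scaled to untreated wells per plate, cut at about 78% in these data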;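 further: cells counted after 24 h of TNF alpha exposure following the 1 h pretreatment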
Active calls of the source: *; ? = inconclusive; / = no result shown.

SMILES	F-actin modifier	VCAM1 TNFa inh	E-sel TNF inh	TNFa cytotox
COc1ccc(/C(O)=C2\C(=O)C(=O)N(CCN3CCOCC3)C2c2ccccc2OC)cc1 (stereo unspecified)	/	/	41.7	/
c1ccc(Cn2nnnc2C(c2ccccc2)N2CCN(c3nc4ccccc4s3)CC2)cc1 (stereo unspecified)	21.4	23.4	/	-24.1
N/C(Cc1cccs1)=N\OC(=O)COc1ccc(Br)cc1Cl	37.2*	70.1*	5.5	-42.3
COc1cccc(N2CCN(c3ncnc4c3[nH]c3ccc(F)cc34)CC2C)c1 (stereo unspecified)	-0.5	51.5*	96.7*	26.1
Cc1csc(NC(=O)CCN2C(=O)c3ccccc3S2(=O)=O)n1	-4.6	22.5	4.6	-0.5
N#C/C(=C\c1cc(Cl)ccc1O)C(=O)NC1CCCCC1	-17.2	-12.8	/	-16.7
Cc1ccc(CNC(=O)c2sc3nc4c(c(C(F)(F)F)c3c2N)CCC4)cc1	2.9	3.7	24.1	-9.0
Cn1c(=O)[nH]c(=O)c2c1nc(N1CCCCCC1)n2CC(N)=O	-5.9	9.7	-41.6	-8.7
O=C1c2oc3ccc(F)cc3c(=O)c2C(c2cccc(O)c2)N1CCCN1CCOCC1 (stereo unspecified)	/	/	8.0	/
Cc1cc(/C=C(\C#N)C(=O)NCCc2c[nH]c3ccccc23)c(C)n1C	/	/	13.4	/
COC(=O)c1ccc(NC(C)=O)cc1O	/	/	-17.9	/
O=S(=O)(Nc1ccccn1)c1ccc(Cl)c2ccccc12	/	/	82.2*	/
CCOC(=O)c1ccc(OCC(=O)c2ccc(O)cc2O)cc1	5.3	11.5	18.6	-27.9
CC(NC(=O)c1cc(-c2ccccc2)nc2ccccc12)C1CCCO1 (stereo unspecified)	/	/	9.3	/
Cc1ccccc1CS(=O)(=O)c1nnc([C@H](CC(C)C)NC(=O)OC(C)(C)C)o1	24.1	10.3	98.7*	-16.8
CCCOc1ccc(C(=O)NCC(c2cccs2)N(C)C)cc1 (stereo unspecified)	/	/	94.0*	/
Cc1c(NC(=O)CN2CCN(c3ccccc3)CC2)c(=O)n(-c2ccccc2)n1C	-21.6	14.0	-11.2	12.3
S=c1[nH]nc(CSc2nc3ccccc3s2)o1	19.9	-6.3	/	-13.4
Cc1nc2ccccc2c(=O)n1/N=C/c1ccc(O)cc1	48.0	4.1	65.7*	-6.9
O=C(NCC1CC1)C1CCCN(S(=O)(=O)c2ccc(-n3cnnn3)cc2)C1 (stereo unspecified)	37.2	8.8	61.9*	-1.3
COc1ccc(-c2nc(CNS(=O)(=O)c3ccc(OC)c(OC)c3)cs2)cc1	-7.3	7.9	58.2*	-37.6
CCOc1ccc(NC(=O)/C=C/c2ccc(OC)cc2)c([N+](=O)[O-])c1	/	/	60.9*	/
COCCNC(=O)C1CCC(Cn2c(=S)[nH]c3ccccc3c2=O)CC1 (stereo unspecified)	-1.9	-1.1	-2.1	11.9
CCOC(=O)C1CCCN(c2ncnc3c2cnn3-c2ccc(Cl)cc2)C1 (stereo unspecified)	/	-39.7	62.8*	-1.3
COc1cccc(NC(=O)CSC2=C(C#N)C(c3ccco3)C3=C(CCCC3=O)N2)c1 (stereo unspecified)	-6.8	-4.9	/	35.6
SMILES	F-actin modifier	VCAM1 TNFa inh	E-sel TNF inh	TNFa cytotox
CCC(=O)Nc1nnc(-c2ccccn2)o1	/	/	68.0*	/
COc1cc(C(=O)N2CCN(c3cccc(C)c3C)CC2)cc(OC)c1OC	5.0	-9.2	/	34.2
O=C(CC12CC3CC(CC(C3)C1)C2)NCC(=O)N1CCCC1	1.6	5.7	/	4.7
O=C(NC(=S)Nc1ccccc1O)c1ccc(-c2ccc(Cl)cc2)o1	-3.1	17.1	-32.6	-40.5
CC1Cc2cc(/C(O)=C3/C(=O)C(=O)N(CCCn4ccnc4)C3c3ccco3)ccc2O1 (stereo unspecified)	2.9	8.1	0.8	-17.4
COc1cc(NC(=O)Cc2nn(C)c(=O)c3ccccc23)cc(OC)c1OC	11.1	5.2	50.1*	-8.5
O=C(CSC1=NC(=O)C(Cc2ccccc2)C(=O)N1)Nc1ncc(Br)cc1Br (stereo unspecified)	/	/	-34.4	/
Nc1nc2sc3c(c2c(=O)s1)CCCC3	38.1	-10.4	-13.6	-31.6
COc1ccc(C(=O)Nc2ccc3c(c2)OCCO3)cc1	8.3	-0.5	3.9	-20.9
COc1cccc(-c2cc3c(=O)n(-c4ccccc4)c(=S)[nH]c3s2)c1	26.6	18.4	66.3*	-30.3
COc1ccc(S(=O)(=O)NC(CC(=O)NCc2ccco2)C(C)C)cc1 (stereo unspecified)	?	?	/	100.0*
O=C(NCc1ccco1)C(=O)NCc1ccccc1Cl	/	/	-13.0	/
Cc1ccc(OCC(O)CNS(=O)(=O)c2ccccc2C(=O)N2CCCCC2)cc1 (stereo unspecified)	43.6*	21.6	2.6	48.3
NC(=O)Cc1ccc(C(=O)c2ccc(Cl)cc2)s1	/	/	-9.7	/
O=C(NCN1C(=O)C2C3C=CC(C3)C2C1=O)Nc1nncs1 (stereo unspecified)	0.3	11.0	99.9*	57.8
CCOC(=O)C(C)Oc1cccc2c(=O)n(CC(=O)NCc3ccc4c(c3)OCO4)ccc12 (stereo unspecified)	?	38.7	/	94.1*
CCc1ccccc1NC(=O)c1cc2sccc2n1C	14.7	-0.3	-4.7	-12.5
